In PubChem BioAssay:
Active and inactive are the calls of the source. Unless noted, the rule behind the calls is not given here.

Legend:
[1] = anti-His antibody binders, primary screen, artefact control for SMM control protein annotation, biochemical, small-molecule microarray, 635 nm fluorescence (AID 1128); settings: anti-His Alexa647 antibody binding, higher = more signal;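 note: score merges feature fluorescence with signal-to-noise for each printed compound spot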
[2] = tested on: Human papillomavirus type 1a E7 protein (residues 1-88); assay: HPV1a E7 small-molecule binders, primary screen, biochemical, small-molecule microarray, residues 1-88, 635 nm (AID 1129); settings: small-molecule microarray binding, fluorescence 635 nm; higher = more signal
[3] = biological target: Focal adhesion kinase 1 (Homo sapiens) (UniProt Q05397); assay: small-molecule microarray binders of FAK, primary screen, biochemical, 635/667 nm fluorescence, BSA, DTT (AID 1130); settings: PTK2 binding, 635 nm fluorescence, higher = more signal;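 note: composite of spot emission at 667 nm and signal to noise over triplicate slides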
[4] = tested on: Fibrinogen (Alexa647-labelled); assay: fibrinogen binders on compound microarrays, profiling panel, artefact control for SMM control-protein annotation, biochemical, small-molecule microarray, 635/667 nm fluorescence (AID 1131); settings: fibrinogen-A647 binding fluorescence, higher = more signal;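 note: z-score merges 667 nm fluorescence with per-spot signal-to-noise over triplicate slides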
[5] = biological target: Follistatin (Homo sapiens) (UniProt P19883); assay: follistatin binders on small-molecule microarrays, primary screen, biochemical, small-molecule microarray, 635/667 nm fluorescence (AID 1132); settings: FST binding, 635 nm fluorescence, higher = more signal
[6] = biological target: Fibroblast growth factor 2 (Homo sapiens) (UniProt P09038); assay: FGF2 binders on small-molecule microarrays, primary screen, biochemical, small-molecule microarray, 635/667 nm fluorescence (AID 1133); settings: small-molecule microarray binding, FGF2, fluorescence 635/667; higher = more signal
[7] = mitochondrial membrane potential change in A549 cells, profiling panel, cell-based, JC-1 fluorescence, basal, 24 h, 100 nL (AID 1138); settings: higher = more signal;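 note: A549 lung adenocarcinoma cells under basal conditions with no added stimulus; test concentration not given here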
[8] = tested on: Lefty1; assay: Lefty1 binders on small-molecule microarrays, primary screen, biochemical, small-molecule microarray, 635/667 nm fluorescence (AID 1139); settings: small-molecule microarray binding, fluorescence 635/667; higher = more signal
[9] = tested on: wheat germ agglutinin (Triticum aestivum), Alexa647-labelled; assay: wheat germ agglutinin binders on compound microarrays, profiling panel, artefact control for SMM control-protein annotation, biochemical, small-molecule microarray, 635/667 nm fluorescence (AID 1140); settings: WGA-A647 binding, 635 nm fluorescence, higher = more signal;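 note: score merges 667 nm feature emission with signal to noise over triplicate slides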
[10] = biological target: Luciferin 4-monooxygenase (Photinus pyralis) (UniProt P08659); assay: firefly luciferase enzyme inhibitors, primary screen, biochemical, luminescence, purified enzyme, 2006 set (AID 1141); settings: SteadyGlo luminescence, 30 min, higher = more signal, called active from +8 up or from −8 down;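 note: cell-free assay with purified firefly luciferase at 100 ng per well in PBS; test concentration not given here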
[11] = tested on: Wnt5a (protein binding on small-molecule microarray); assay: Wnt5a binders on small-molecule microarray, primary screen, biophysical, 635/667 nm fluorescence (AID 1142); settings: 635 nm fluorescence, higher = more signal;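 note: fluorescence read at 667 nm with signal to noise per printed feature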
[12] = cell viability in Huh7 cells, primary screen, cytotoxicity control for HCV replication inhibitor project, CellTiter-Glo luminescence, basal, 48 h (AID 1143); settings: Huh7 HCV replicon, higher = more signal, called active from +8 up or from −8 down;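 note: Huh7 hepatoma cells carrying a hepatitis C replication reporter with no stimulus; test concentration not given here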
[13] = P. aeruginosa biofilm formation inhibitors, primary screen, PAO1 strain, BacTiter-Glo luminescence, LB-PBS (AID 1144); settings: 12 h, higher = more signal
[14] = CREB reporter modulators without forskolin, primary screen, cell-based, PC12, CRE-LacZ reporter, unstimulated (AID 1145); settings: no forskolin, luminescence, 4.5 h, higher = more signal, called active from +8 up or from −8 down
[15] = CREB reporter modulators under forskolin, primary screen, cell-based, PC12, CRE-LacZ reporter, forskolin-stimulated (AID 1146); settings: luminescence, 4.5 h, higher = more signal, called active from +8 up or from −8 down;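 note: PC12 cells with 6xCRE LacZ reporter stimulated by forskolin 10 µM; beta-galactosidase reporter signal reflecting CREB driven transcription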
[16] = biological target: Streptavidin (Streptomyces avidinii) (UniProt P22629); assay: streptavidin binders on small-molecule microarray, primary screen, artefact control for SMM compound annotation, biophysical, 635/667 nm fluorescence (AID 1147); settings: streptavidin binding, higher = more signal;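 note: signal reflects streptavidin binding to arrayed compounds as a control protein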
[17] = small-molecule binders of probe aInhba, primary screen, biochemical, small-molecule microarray, 635/667 nm fluorescence (AID 1148); settings: higher = more signal;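 note: score merges 667nm spot fluorescence with signal-to-noise for antibody binding to printed compounds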
[18] = biological target: Torsin-1A (Homo sapiens) (UniProt O14656); assay: torsin A binders from cell lysate, primary screen, small-molecule microarray, wild-type, 635/667 nm (AID 1149); settings: COS7 hTOR1A-WT lysate, 635 nm fluorescence, higher = more signal
[19] = biological target: Torsin-1A (Homo sapiens) (UniProt O14656); assay: small-molecule binders of mutant TOR1A in lysate, primary screen, cell lysate, small-molecule microarray, COS7 lysate, 635/667 nm fluorescence (AID 1150); settings: COS7 hTOR1A mutant lysate, 635 nm fluorescence, higher = more signal;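 note: score pools 667 nm emission and signal to noise measuring lysate protein binding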
[20] = tested on: Sonic hedgehog protein (Shh); assay: small-molecule binders of Shh protein, primary screen, biochemical, small-molecule microarray, 635/667 nm fluorescence (AID 1151); settings: small-molecule microarray binding, 635 nm fluorescence; higher = more signal;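 note: Shh protein binding to compounds spotted on small-molecule microarray slides; score combines spot fluorescence intensity with signal-to-noise across triplicate slides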

Focal adhesion kinase 1 (Homo sapiens), sequence (Q05397 whole entry, looked up): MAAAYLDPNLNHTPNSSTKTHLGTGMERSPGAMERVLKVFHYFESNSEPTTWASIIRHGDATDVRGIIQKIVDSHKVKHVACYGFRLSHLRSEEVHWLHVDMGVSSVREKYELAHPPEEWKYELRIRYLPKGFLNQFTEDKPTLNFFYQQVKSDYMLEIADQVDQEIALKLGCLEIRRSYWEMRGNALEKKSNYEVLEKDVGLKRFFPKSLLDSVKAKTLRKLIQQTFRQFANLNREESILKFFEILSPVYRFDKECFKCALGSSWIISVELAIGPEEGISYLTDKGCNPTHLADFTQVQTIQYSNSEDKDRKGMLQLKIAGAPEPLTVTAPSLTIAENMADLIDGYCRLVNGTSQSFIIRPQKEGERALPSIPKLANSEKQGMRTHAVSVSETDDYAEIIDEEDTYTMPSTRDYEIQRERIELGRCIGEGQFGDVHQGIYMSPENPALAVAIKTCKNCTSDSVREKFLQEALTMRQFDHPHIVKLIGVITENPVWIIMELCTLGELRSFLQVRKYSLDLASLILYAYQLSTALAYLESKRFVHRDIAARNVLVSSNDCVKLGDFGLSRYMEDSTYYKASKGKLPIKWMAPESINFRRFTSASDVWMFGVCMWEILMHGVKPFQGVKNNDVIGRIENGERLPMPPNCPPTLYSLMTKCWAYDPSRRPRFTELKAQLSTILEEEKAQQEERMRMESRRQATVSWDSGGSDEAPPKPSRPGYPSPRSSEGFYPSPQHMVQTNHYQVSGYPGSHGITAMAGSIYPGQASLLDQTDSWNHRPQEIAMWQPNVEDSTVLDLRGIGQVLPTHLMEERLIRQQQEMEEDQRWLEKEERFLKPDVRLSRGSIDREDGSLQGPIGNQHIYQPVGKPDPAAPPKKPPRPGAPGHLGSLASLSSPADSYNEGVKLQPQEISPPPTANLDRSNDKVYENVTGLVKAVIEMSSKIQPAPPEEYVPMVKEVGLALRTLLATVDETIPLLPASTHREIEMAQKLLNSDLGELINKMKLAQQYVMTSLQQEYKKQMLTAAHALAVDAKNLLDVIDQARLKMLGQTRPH
Streptavidin (Streptomyces avidinii), sequence (P22629 whole entry, looked up): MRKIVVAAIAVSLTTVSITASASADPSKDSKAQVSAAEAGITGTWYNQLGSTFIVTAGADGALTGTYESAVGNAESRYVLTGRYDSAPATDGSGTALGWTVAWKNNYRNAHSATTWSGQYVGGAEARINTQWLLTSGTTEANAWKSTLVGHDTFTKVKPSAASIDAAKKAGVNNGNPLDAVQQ
Fibroblast growth factor 2 (Homo sapiens), sequence (P09038 whole entry, looked up): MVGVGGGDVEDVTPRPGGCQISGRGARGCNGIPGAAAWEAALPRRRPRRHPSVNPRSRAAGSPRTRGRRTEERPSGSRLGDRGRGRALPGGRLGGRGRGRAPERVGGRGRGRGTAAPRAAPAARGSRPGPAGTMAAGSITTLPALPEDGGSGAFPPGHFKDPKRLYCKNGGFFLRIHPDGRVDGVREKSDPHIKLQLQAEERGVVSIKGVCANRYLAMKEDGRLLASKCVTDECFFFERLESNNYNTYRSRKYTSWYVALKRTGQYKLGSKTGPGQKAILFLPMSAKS
Torsin-1A (Homo sapiens), sequence (O14656 whole entry, looked up): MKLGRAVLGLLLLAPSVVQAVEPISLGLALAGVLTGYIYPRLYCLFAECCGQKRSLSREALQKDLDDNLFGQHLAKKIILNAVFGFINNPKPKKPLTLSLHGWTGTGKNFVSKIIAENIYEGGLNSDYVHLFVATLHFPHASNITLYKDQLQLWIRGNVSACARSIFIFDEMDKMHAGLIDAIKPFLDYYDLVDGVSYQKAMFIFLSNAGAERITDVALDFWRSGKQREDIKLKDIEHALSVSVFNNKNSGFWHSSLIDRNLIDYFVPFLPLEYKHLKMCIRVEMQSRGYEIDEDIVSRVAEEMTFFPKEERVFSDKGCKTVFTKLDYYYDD
Luciferin 4-monooxygenase (Photinus pyralis), sequence (P08659 whole entry, looked up): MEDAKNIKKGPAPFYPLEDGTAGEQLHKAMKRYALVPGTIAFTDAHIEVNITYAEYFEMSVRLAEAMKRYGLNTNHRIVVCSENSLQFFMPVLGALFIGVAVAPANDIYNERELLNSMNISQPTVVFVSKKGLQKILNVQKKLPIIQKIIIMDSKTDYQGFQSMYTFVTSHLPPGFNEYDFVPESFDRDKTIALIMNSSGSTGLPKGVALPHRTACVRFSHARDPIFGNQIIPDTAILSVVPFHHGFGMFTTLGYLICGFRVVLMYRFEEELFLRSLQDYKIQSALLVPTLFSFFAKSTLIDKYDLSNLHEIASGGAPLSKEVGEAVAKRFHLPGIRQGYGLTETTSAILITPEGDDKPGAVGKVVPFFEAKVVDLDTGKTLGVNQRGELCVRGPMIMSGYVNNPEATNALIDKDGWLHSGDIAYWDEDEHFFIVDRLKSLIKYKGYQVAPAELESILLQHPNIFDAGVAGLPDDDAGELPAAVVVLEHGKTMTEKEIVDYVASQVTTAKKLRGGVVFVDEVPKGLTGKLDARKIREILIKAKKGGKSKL
Follistatin (Homo sapiens), sequence (P19883 whole entry, looked up): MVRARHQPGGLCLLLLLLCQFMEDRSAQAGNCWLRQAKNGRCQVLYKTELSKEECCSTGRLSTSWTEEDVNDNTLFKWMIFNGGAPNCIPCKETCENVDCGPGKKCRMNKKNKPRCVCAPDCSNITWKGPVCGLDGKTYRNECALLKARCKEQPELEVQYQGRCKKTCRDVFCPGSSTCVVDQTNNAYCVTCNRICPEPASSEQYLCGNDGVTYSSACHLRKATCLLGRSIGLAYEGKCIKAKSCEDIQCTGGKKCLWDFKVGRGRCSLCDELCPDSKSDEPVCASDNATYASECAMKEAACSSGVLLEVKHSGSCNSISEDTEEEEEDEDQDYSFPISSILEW

| SMILES | composite z-score [1] | composite z-score [2] | composite z-score [3] | composite z-score [4] | composite z-score [5] | composite z-score [6] | z-score [7] | composite z-score [8] | composite z-score [9] | z-score [10] | composite z-score [11] | z-score [12] | z-score [13] | z-score [14] | z-score [15] | composite z-score [16] | composite z-score [17] | composite z-score [18] | composite z-score [19] | composite z-score [20] |
| --- | --- | --- | --- | --- | --- | --- | --- | --- | --- | --- | --- | --- | --- | --- | --- | --- | --- | --- | --- | --- |
| CC(CO)N1C(=O)[C@@H]2[C@H]3C(=O)OCC=C[C@H]3OC23C=CCN(CCN2CCOCC2)C(=O)[C@@H]13 (stereo not given in full) | 1.01 | -0.549 | -0.568 | -1.3 | 0.207 | -0.443 | 0.659 | 0.27 | 0.11 | -0.531 (inactive) | 0.0471 | -0.62 (inactive) | 1.3 (inactive) | 0.463 (inactive) | 0.0027 (inactive) | -0.418 | -0.314 | -0.829 | -0.475 | 1.65 |
| CCCC[C@@H]1C[C@H]1[C@@H](NC(=O)Cc1ccccc1)c1ccc(-c2ccccc2)cc1 | 0.272 | 1.12 | 0.913 | 0.655 | -0.173 | -0.405 | 0.629 | -0.0127 | 0.0864 | 0.624 (inactive) | -0.111 | -1.31 (inactive) | 1.65 (inactive) | 0.39 (inactive) | 1.19 (inactive) | 0.698 | -0.158 | -0.369 | 0.21 | -0.756 |
| COC1OC[C@]2(C)[C@H]3C4=C(CN2C(=O)OC(C)(C)C)[C@H](C)C(CO)C(CO)C4CC[C@@H]13 (stereo not given in full) | 2.1 | 1.24 | 1.14 | 0.998 | 1.05 | -0.636 | 2.03 | -0.664 | 1.41 | 0.0207 (inactive) | 0.987 | -0.14 (inactive) | 0.326 (inactive) | 0.197 (inactive) | 0.212 (inactive) | 2.17 | 0.109 | 0.288 | 0.86 | -0.0425 |
| C=C(/C(=C/C[C@H](OC(=O)c1ccncc1)c1ccc(CO)o1)c1cc(C(=O)OC)ccc1OC)C(C)C | 2 | 1.02 | -0.0585 | 0.448 | 1.07 | 1.21 | -0.432 | 1.14 | 0.433 | -1.32 (inactive) | -0.0222 | -0.398 (inactive) | -0.742 (inactive) | 0.621 (inactive) | 0.953 (inactive) | -0.328 | 0.16 | 1.3 | 1.81 | 1.36 |
| CCCCO[C@H]1C[C@H]2C(I)=C[C@@H]1C(=O)[C@]21CO1 | 1.74 | -0.522 | 0.047 | -0.886 | 0.145 | 0.129 | 0.258 | 0.351 | -0.164 | 0.274 (inactive) | -0.0784 | -0.232 (inactive) | 0.0666 (inactive) | 0.496 (inactive) | 0.672 (inactive) | -0.258 | -0.161 | -0.336 | -0.145 | 0.816 |
| CN(C)C(=O)[C@@]1(Cc2ccccc2CN=[N+]=[N-])N=C(c2ccc(OCCCO)cc2)O[C@H]1c1ccccc1CN=[N+]=[N-] | 2.33 | 1.21 | 0.419 | 0.856 | 0.652 | -0.025 | 1.43 | -0.483 | 1.12 | 0.184 (inactive) | 0.507 | -3.14 (inactive) | 0.427 (inactive) | 2.69 (inactive) | 0.517 (inactive) | 1.1 | 0.575 | 0.0276 | 0.767 | -0.304 |
| C[C@@H]1NC(=O)[C@@]23C(=O)N[C@@H](Cc4ccccc4)C2[C@H](C)[C@@]2(C)O[C@H]2C3/C=C/C/C=C\CNC(=O)[C@@H]2CCCN2C1=O (stereo not given in full) | 0.104 | -0.715 | -0.178 | -1.12 | 0.148 | -0.197 | 0.0238 | 0.0216 | -0.628 | 0.0545 (inactive) | -0.0872 | -0.0642 (inactive) | -0.426 (inactive) | -0.687 (inactive) | -0.226 (inactive) | -0.591 | -0.159 | 0.271 | -0.127 | 0.44 |
| CC(=O)c1ccc(C(O)C2C=CC3C(=O)N(c4ccccc4)C(=O)C3N2Nc2ccc(C#N)cc2)cc1 (stereo not given) | 0.631 | 1.01 | 1.27 | 0.72 | -0.111 | 0.196 | 0.0866 | -0.253 | 0.714 | -0.0334 (inactive) | -0.14 | 0.338 (inactive) | -0.864 (inactive) | 1.19 (inactive) | 0.574 (inactive) | 1.14 | 0.0422 | -0.167 | 0.261 | -0.964 |
| N#Cc1ccc(C(O)C2C=CC3C(=O)N(c4ccccc4)C(=O)C3N2Nc2ccccc2)cc1 (stereo not given) | 0.269 | 0.455 | 0.575 | 0.528 | 0.351 | -0.265 | -0.171 | -0.454 | 0.502 | -1.26 (inactive) | 0.429 | -3.06 (inactive) | -0.955 (inactive) | -0.133 (inactive) | 0.0648 (inactive) | 0.592 | 0.144 | -0.0489 | 0.227 | -0.669 |
| O=C1N(Cc2ccccc2)Cc2ccccc2[C@@H]2OC(c3ccc(OCCCO)cc3)=N[C@]12CCS(=O)(=O)c1ccccc1 | 0.624 | 1.19 | 0.389 | 0.768 | 0.953 | 1.4 | -0.461 | -0.0333 | 1.04 | -0.929 (inactive) | 0.534 | -2.33 (inactive) | 0.245 (inactive) | 3.78 (inactive) | -0.832 (inactive) | 0.379 | 0.0742 | 0.529 | 0.489 | 1.42 |
